“And” between values parts separate entries of the source, which are not always exact repeats. Equal values may be shown once. About 2,000 (36%) of roughly 5,500 compounds were called active. About 18% were inconclusive and are not listed. Rule as the data show it: active = normalized growth mostly below about 0.91 (no sharp cut-off); inconclusive = no clear call, values can overlap the other calls; inactive = mostly above about 0.92. The list shows a part of the results.
Assay: chemical genetic growth profiling, strain panel (AID 1159580);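 also: tested at 20 µM; growth read once vehicle control cultures reached saturation at 30 °C; 1 = growth at the plate median or of vehicle wells; lower values mean less growth of the strain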
Conditions: growth OD

Measured: normalized growth

Cn1c(=O)c2[nH]cnc2n(C)c1=O
inactive: S. cerevisiae deletion strains, locus YJR066W, strain TOR1, hits give low values 0.959 | S. cerevisiae deletion strains, locus YKL009W, strain mrt4, hits give low values 0.98 | S. cerevisiae deletion strains, locus YKL068W, hits give low values 0.992 | S. cerevisiae deletion strains, locus YKL085W, strain MDH1 (second series), hits give low values 0.982 | S. cerevisiae deletion strains, locus YKL085W, strain MDH1, hits give low values 0.982 | S. cerevisiae deletion strains, locus YKL160W, strain elf1, hits give low values 1.04 | S. cerevisiae deletion strains, locus YKL190W, strain CNB1, hits give low values 0.996 | S. cerevisiae deletion strains, locus YKR001C, strain vps1, hits give low values 0.971 | S. cerevisiae deletion strains, locus YKR026C, strain gcn3, hits give low values 1.01 | S. cerevisiae deletion strains, locus YKR091W, strain srl3, hits give low values 1.02 | S. cerevisiae deletion strains, locus YLL001W, strain dnm1, hits give low values 1.01 | S. cerevisiae deletion strains, locus YLL026W, hits give low values 1.02 | S. cerevisiae deletion strains, locus YLL041C, strain sdh2, hits give low values 1.01 | S. cerevisiae deletion strains, locus YLR027C, strain aat2, hits give low values 1.02 | S. cerevisiae deletion strains, locus YLR039C, strain RIC1, hits give low values 0.982 | S. cerevisiae deletion strains, locus YLR058C, strain SHM2, hits give low values 0.988 | S. cerevisiae deletion strains, locus YLR102C, strain apc9, hits give low values 0.977 | S. cerevisiae deletion strains, locus YLR113W, strain HOG1, hits give low values 0.99 | S. cerevisiae deletion strains, locus YLR221C, strain rsa3, hits give low values 1.02 | S. cerevisiae deletion strains, locus YLR258W, strain gsy2, hits give low values 1.02 | S. cerevisiae deletion strains, locus YLR262C, strain YPT6 (second series), hits give low values 1 | S. cerevisiae deletion strains, locus YLR262C, strain YPT6, hits give low values 0.993 | S. cerevisiae deletion strains, locus YLR268W, strain sec22, hits give low values 0.941 | S. cerevisiae deletion strains, locus YLR320W, strain mms22, hits give low values 1.01 | S. cerevisiae deletion strains, locus YLR330W, strain CHS5, hits give low values 0.992 | S. cerevisiae deletion strains, locus YLR342W, strain FKS1 (second series), hits give low values 0.99 | S. cerevisiae deletion strains, locus YLR342W, strain FKS1, hits give low values 1.02 | S. cerevisiae deletion strains, locus YLR357W, strain rsc2, hits give low values 1.01 | S. cerevisiae deletion strains, locus YLR370C, strain arc18, hits give low values 1.03 | S. cerevisiae deletion strains, locus YLR371W, strain rom2, hits give low values 0.968 | S. cerevisiae deletion strains, locus YLR384C, strain iki3, hits give low values 1.01 | S. cerevisiae deletion strains, locus YLR418C, strain cdc73, hits give low values 0.971 | S. cerevisiae deletion strains, locus YML016C, strain PPZ1, hits give low values 0.989 | S. cerevisiae deletion strains, locus YML032C, strain rad52, hits give low values 0.971 | S. cerevisiae deletion strains, locus YML120C, strain ndi1, hits give low values 1.02 | S. cerevisiae deletion strains, locus YML124C, strain tub3, hits give low values 0.969 | S. cerevisiae deletion strains, locus YMR058W, strain fet3, hits give low values 1.02 | S. cerevisiae deletion strains, locus YMR078C, strain ctf18, hits give low values 0.975 | S. cerevisiae deletion strains, locus YMR125W, strain sto1, hits give low values 1.01 | S. cerevisiae deletion strains, locus YMR129W, hits give low values 1.01 | S. cerevisiae deletion strains, locus YMR205C, strain PFK2, hits give low values 1.04 | S. cerevisiae deletion strains, locus YMR223W, strain ubp8, hits give low values 0.984 | S. cerevisiae deletion strains, locus YMR231W, strain pep5, hits give low values 1.02 | S. cerevisiae deletion strains, locus YMR263W, strain SAP30, hits give low values 0.996 | S. cerevisiae deletion strains, locus YMR307W, strain GAS1, hits give low values 0.992 | S. cerevisiae deletion strains, locus YNL067W, strain RPL9B, hits give low values 0.993 | S. cerevisiae deletion strains, locus YNL071W, strain lat1, hits give low values 1.03 | S. cerevisiae deletion strains, locus YNL128W, strain TEP1, hits give low values 0.985 | S. cerevisiae deletion strains, locus YNL153C, strain GIM3, hits give low values 0.988 | S. cerevisiae deletion strains, locus YNL175C, strain NOP13, hits give low values 0.995 | S. cerevisiae deletion strains, locus YNL183C, strain NPR1, hits give low values 0.955 | S. cerevisiae deletion strains, locus YNL197C, strain WHI3, hits give low values 1 | S. cerevisiae deletion strains, locus YNL209W, strain ssb2, hits give low values 1.02 | S. cerevisiae deletion strains, locus YNL224C, strain SQS1, hits give low values 0.99 | S. cerevisiae deletion strains, locus YNL233W, strain BNI4, hits give low values 0.993 | S. cerevisiae deletion strains, locus YNL248C, strain rpa49, hits give low values 1.05 | S. cerevisiae deletion strains, locus YNL250W, strain rad50, hits give low values 0.979 | S. cerevisiae deletion strains, locus YNL271C, strain bni1, hits give low values 0.967 | S. cerevisiae deletion strains, locus YNL298W, strain CLA4, hits give low values 0.965 | S. cerevisiae deletion strains, locus YNL307C, strain MCK1, hits give low values 0.971 | S. cerevisiae deletion strains, locus YNL322C, strain KRE1 (second series), hits give low values 1.01 | S. cerevisiae deletion strains, locus YNR049C, strain mso1, hits give low values 1.02 | S. cerevisiae deletion strains, locus YNR052C, strain pop2, hits give low values 0.971 | S. cerevisiae deletion strains, locus YOL006C, strain TOP1, hits give low values 1.01 | S. cerevisiae deletion strains, locus YOL012C, strain htz1 0.812 | S. cerevisiae deletion strains, locus YOL147C, strain pex11, hits give low values 0.973 | S. cerevisiae deletion strains, locus YOR001W, strain rrp6, hits give low values 0.994 | S. cerevisiae deletion strains, locus YOR061W, strain CKA2, hits give low values 0.988 | S. cerevisiae deletion strains, locus YOR069W, strain VPS5, hits give low values 0.982 | S. cerevisiae deletion strains, locus YOR070C, strain gyp1, hits give low values 1.04 | S. cerevisiae deletion strains, locus YOR080W, strain dia2, hits give low values 1 | S. cerevisiae deletion strains, locus YOR083W, strain WHI5 (second series), hits give low values 1.01 | S. cerevisiae deletion strains, locus YOR083W, strain WHI5, hits give low values 1.03 | S. cerevisiae deletion strains, locus YOR106W, strain vam3, hits give low values 1.05 | S. cerevisiae deletion strains, locus YOR136W, strain idh2, hits give low values 0.986 | S. cerevisiae deletion strains, locus YOR144C, strain elg1, hits give low values 0.981 | S. cerevisiae deletion strains, locus YOR184W, strain ser1, hits give low values 0.97 | S. cerevisiae deletion strains, locus YOR231W, strain MKK1, hits give low values 0.979 | S. cerevisiae deletion strains, locus YOR265W, strain rbl2, hits give low values 1.01 | S. cerevisiae deletion strains, locus YOR270C, strain vph1, hits give low values 1.05 | S. cerevisiae deletion strains, locus YOR290C, strain snf2, hits give low values 1.05 | S. cerevisiae deletion strains, locus YOR316C, strain cot1, hits give low values 0.969 | S. cerevisiae deletion strains, locus YPL051W, strain arl3, hits give low values 1.04 | S. cerevisiae deletion strains, locus YPL078C, strain atp4, hits give low values 1.04 | S. cerevisiae deletion strains, locus YPL106C, strain sse1, hits give low values 1.05 | S. cerevisiae deletion strains, locus YPL240C, strain hsp82, hits give low values 1.02 | S. cerevisiae deletion strains, locus YPL241C, strain CIN2, hits give low values 0.992 and 1 | S. cerevisiae deletion strains, locus YPL256C, strain CLN2, hits give low values 0.97 | S. cerevisiae deletion strains, locus YPR119W, strain clb2, hits give low values 0.986 | S. cerevisiae deletion strains, locus YPR141C, strain kar3, hits give low values 0.961 | S. cerevisiae deletion strains, locus YPR163C, strain tif3, hits give low values 0.965 | S. cerevisiae deletion strains, locus YPR167C, strain met16, hits give low values 0.977 | S. cerevisiae deletion strains, strain wtn01, hits give low values 0.953 | S. cerevisiae strains, strain wild type, hits give low values 1

— PubChem BioAssay AID1159580 (chemical genetic matrix, 2015)
